In PubChem BioAssay AID1259343 (VanderVen Lab, College of Veterinary Medicine, Cornell …, 2017) one finds inhibition data, which are given here for 67 molecules.

Screen size: about 6,200 compounds; about 2,900 (47%) were called active. The set was probably picked from earlier hits. Some of the results follow. Values without a mark were called inactive. Rule as the data show it: active = inhibition above about 50%; inactive = the rest.

This assay can be described thus: Mycobacterium tuberculosis growth inhibition, primary screen (AID 1259343). The note with it: inhibition: at 10 µM, active compounds read high; outcome: 10 uM.
Regarding `O=C(c1cc(COc2ccc3c(c2)CCCC3)on1)N1CCN(C2CCCC2)C(=O)C1`, the inhibition was 69.3% (active).

For `Cc1cc(NCCOCCO)n2ncc(-c3ccc(Cl)cc3)c2n1`, the inhibition was -5.37%.

As for `O=C1/C(=C\c2ccc(O)c(Cl)c2)CS(=O)(=O)C/C1=C/c1ccc(O)c(Cl)c1`, the inhibition is -0.82%.

For the molecule `FCCCN1CCc2onc(-c3ccc(-c4ccccc4)cc3)c2C1`, the inhibition is 38.4%.

For the molecule `Cc1ccc(CN2CCC(C(=O)Nc3ccc(Oc4cccnc4)cc3)CC2)o1`, the inhibition was 61.8% (active).

`Cc1ccc(Oc2ccc(NC(C)C(=O)NC(C)C)cc2)cc1` (configuration not stated): the inhibition was 30.7%.

Consider `CCc1c(C)nc(-n2nc(C)cc2NC(=O)C(CC)c2ccccc2)[nH]c1=O` (configuration not stated), for which the inhibition is 12.6%.

Take `O=C(NCC1CC1)c1cc(-c2ccc(Br)cc2)n[nH]1`: the inhibition is 2.7%.

As for `COc1cccc(-c2cc(CC(=O)NCCC3=CCCCC3)no2)c1`, the inhibition was 83.2% (active).

In the case of `O=C(CN1CCCC1c1ccccc1)Nc1cc(F)cc(F)c1` (configuration not stated), the inhibition is 2.2%.

Regarding `Nc1nc(-c2ccc(Cl)s2)cs1`, the inhibition is 86.7% (active).

As to `CCCc1oc2cc(O)ccc2c(=O)c1Oc1ccccc1`, the inhibition is 80.2% (active).

`CC(C)c1ccc(NC(=O)c2ccc(S(N)(=O)=O)cc2)cc1`: the inhibition was 2.35%.

On to `CN(Cc1ccc2nsnc2c1)Cc1nc(Cc2ccccc2Cl)no1`, for which the inhibition is 31.6%.

Turning to `CC(C)CNc1nn2cc(C(C)(C)C)nc2s1`, the inhibition is 43.8%.

As for `Clc1ccccc1C(c1ccccc1)(c1ccccc1)n1ccnc1`, the inhibition is 68.1% (active).

Turning to `Cc1oc(-c2ccc(-c3ccccc3)cc2)nc1CN(Cc1ccccn1)CC1CCCO1` (configuration not stated), the inhibition is -19.8%.

`O=C(CSc1ncnc2c1nnn2-c1ccc(F)cc1)OCc1ccccc1`: the inhibition is 2.43%.

As for `FC(F)(F)c1cc(NCC2CC2)c2ccccc2n1`, the inhibition was 8.13%.

Turning to `O=C(CCl)Nc1cc([N+](=O)[O-])ccc1Cl`, the inhibition was 71.2% (active).

In the case of `Cc1cc(C)n(-c2nc(NC(C)C)nc(NC(C)(C)C)n2)n1`, the inhibition was 101% (active).

For `Cc1cc(Cl)ccc1Oc1ncccc1C#N`, the inhibition is 33.1%.

For the molecule `CN(Cc1nc(-c2ccc3c(c2)OCO3)no1)CC1COc2ccccc2O1` (configuration not stated), the inhibition result was “inactive”.

For `N#CC(=Cc1cccc2ccccc12)c1nc(C2CC2)cs1`, the inhibition was 96.1% (active).

As to `COc1ccccc1CN(C(=O)Nc1ccccc1Cl)C1CC1`, the inhibition is 78.5% (active).

As to `Cc1ccc(S(=O)(=O)N=[N+]([O-])C2([N+](=O)[O-])COC(C)OC2)cc1` (configuration not stated), the inhibition is 102% (active).

As to `Fc1cccc(-c2cnnc(N[C@@H]3C[C@H]3c3ccccc3)n2)c1`, the inhibition is 19.2%.

With `Cc1ccc(OCC2CCCN(Cc3ccc(C#CCO)s3)C2)cc1` (configuration not stated), the inhibition was 82.9% (active).

`O=C(CCl)Nc1ccc(N2CCCCCC2)cc1`: the inhibition was 21.1%.

Turning to `O=C(NCc1ccccc1)c1c(O)nc2sccn2c1=O`, the inhibition was 63.3% (active).

In the case of `CCOC(=O)C1(CCOc2ccccc2)CCN(Cc2nc(C(C)C)cs2)CC1`, the inhibition result was “inactive”.

`COC(=O)C(C)Sc1ncnc2c1nnn2-c1ccc(OC)cc1` (configuration not stated): the inhibition is 72.2% (active).

As for `C=CCNC(=O)C=Cc1cccs1`, the inhibition is 92.6% (active).

Consider `CC(CNC(=O)CCc1nnc(CCC2CCCCC2)o1)c1ccccc1` (configuration not stated), for which the inhibition is 57.9% (active).

For `FC(F)(F)c1ccc(Cn2ccnc2CNC2CCCCC2)cc1`, the inhibition was 21.3%.

For the molecule `CCCC(CCC)=NNc1ncnc2sc(C)c(C)c12`, the inhibition was 96.3% (active).

On to `S=c1[nH]nc(CSc2nc3ccccc3s2)o1`, for which the inhibition is -31.5%.

Take `NC(=O)C1CN(C2CCCCc3ccccc32)CCO1` (configuration not stated): the inhibition was 49.4%.

Take `CC(=O)Nc1cccc(OCc2ccc(F)cc2)c1`: the inhibition is 92.5% (active).

In the case of `CN1CCc2c(sc(NC(=O)CS(=O)(=O)c3ccccc3)c2-c2nc3ccccc3s2)C1`, the inhibition was 25.4%.

On to `O=C(Cc1cc(-c2ccc(F)cc2F)on1)NCCC1=CCCCC1`, for which the inhibition is 85.6% (active).

`C=CCNc1nc(-c2cc(F)ccc2F)cs1`: the inhibition is 45.9%.

On to `Clc1cc2c(c(CSc3nnc(-c4ccco4)o3)c1)OCOC2`, for which the inhibition is 86.3% (active).

Turning to `CN1CC2([N+](=O)[O-])C=C(Oc3ccc(F)cc3)CC([N+](=O)[O-])(C1)C2` (configuration not stated), the inhibition was 94.6% (active).

On to `CC(C)Oc1ccc2c(=O)cc(-c3ccccc3)oc2c1`, for which the inhibition is 58.7% (active).

On to `O=C(NCC1Cc2ccccc2O1)c1ccc(Cl)s1` (configuration not stated), for which the inhibition was 53.1% (active).

`O=C(NCC1CCN(c2ccccc2)C1)N1CCCC1C1CCCC1` (configuration not stated): the inhibition is 67.7% (active).

As to `Cc1ccccc1N1CCN(C(=O)CCc2nnc(CCCc3ccccc3)o2)CC1`, the inhibition is 26%.

For `O=C(CSc1nnc(Cc2ccccc2)o1)c1ccc2ccccc2c1`, the inhibition is 67.7% (active).

Turning to `Cc1ccc(CN(C)C(=O)COc2ccc(O)cc2)o1`, the inhibition was 80.2% (active).

Turning to `O=C(O)Cc1ccc([N+](=O)[O-])cc1Sc1ccc(Cl)cc1`, the inhibition was 54.2% (active).

Take `COc1ccc(-c2cc(C(F)(F)F)nc(S(C)(=O)=O)n2)cc1`: the inhibition was 101% (active).

Take `CCOc1cc(S(=O)(=O)N2CCCCC2CC)ccc1Br` (configuration not stated): the inhibition was -6.56%.

In the case of `N#Cc1ccccc1Sc1ccc(C(N)=O)cc1`, the inhibition is -41.2%.

For the molecule `Cc1ccccc1Cn1nc(-c2cccs2)ccc1=O`, the inhibition was 89.9% (active).

As for `Clc1ccc(Cn2ncc3c(N4CCCCC4)ncnc32)cc1`, the inhibition was 67.1% (active).

With `CCOc1ccc2nc(NC(=O)c3ccc(C)o3)sc2c1`, the inhibition was 25.2%.

For the molecule `Cc1ccccc1C1CCCN(Cc2nc(CC3CC3)no2)C1` (configuration not stated), the inhibition was 17%.

As to `CC(C)(C)OC(=O)c1cccc(NC2Cc3ccccc3C2)c1`, the inhibition was 29.1%.

Regarding `CC(C)[C@H](CNC(=O)[C@@H](NC(=O)c1cccc(-c2ccccc2)n1)[C@@H](C)O)B(O)O`, the inhibition was 23.9%.

For `Cc1cccc(N2CCN(C(=O)c3cc(COc4ccc(F)c(F)c4)on3)CC2)n1`, the inhibition is 52.2% (active).

`CC1(C)C(C=C(Cl)Cl)C1C(=O)OCc1cccc(Oc2ccccc2)c1` (configuration not stated): the inhibition is -12.7%.

As for `CC(C)c1ccc(-c2nnn(CC(=O)c3ccc(O)cc3)n2)cc1`, the inhibition was 55.7% (active).

In the case of `CCc1ccc(N2C(=O)C3N=NN(Cc4nc(-c5cccc(Cl)c5)oc4C)C3C2=O)cc1` (configuration not stated), the inhibition is 83.4% (active).

Turning to `NC(=O)c1ccccc1OCc1ccccc1C(F)(F)F`, the inhibition is 42.9%.

In the case of `O=C(Nc1cccc(-c2cccc(F)c2)c1)C1CCN(Cc2cccc3cnccc23)CC1`, the inhibition was 75.2% (active).

In the case of `Clc1cccc(-c2ccc3nnc(Cl)nc3c2)c1`, the inhibition is 101% (active).
